In PubChem BioAssay AID1159580 (chemical genetic matrix, 2015):
“And” between values parts separate entries of the source, which are not always exact repeats. Equal entries are not always repeated. Hit rate of the full screen: of about 5,500 compounds, about 2,000 (36%) were called active. Roughly 18% stayed inconclusive and do not appear here. No stated cut-off is given here; in the data, active means normalized growth mostly below about 0.91 (no sharp cut-off); inconclusive means no clear call, values can overlap the other calls; inactive means mostly above about 0.92. This is one part of the list.

Experiment: chemical genetic growth profiling, strain panel (AID 1159580);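 further: tested at 20 µM; growth read once vehicle control cultures reached saturation at 30 °C; 1 = growth at the plate median or of vehicle wells; lower values mean less growth of the strain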
Settings: growth OD

Measured: normalized growth

NCCCCC(=O)O
inactive: S. cerevisiae deletion strains, locus YKL009W, strain mrt4, active compounds read low 1.01 | S. cerevisiae deletion strains, locus YKL068W, active compounds read low 1 | S. cerevisiae deletion strains, locus YKL085W, strain MDH1 (second series), active compounds read low 1.04 | S. cerevisiae deletion strains, locus YKL085W, strain MDH1, active compounds read low 1.04 | S. cerevisiae deletion strains, locus YKL160W, strain elf1, active compounds read low 1.03 | S. cerevisiae deletion strains, locus YKL190W, strain CNB1, active compounds read low 1.02 | S. cerevisiae deletion strains, locus YKR001C, strain vps1, active compounds read low 0.996 | S. cerevisiae deletion strains, locus YKR026C, strain gcn3, active compounds read low 1.02 | S. cerevisiae deletion strains, locus YKR091W, strain srl3, active compounds read low 1.02 | S. cerevisiae deletion strains, locus YLL001W, strain dnm1, active compounds read low 1.01 | S. cerevisiae deletion strains, locus YLL026W, active compounds read low 1.01 | S. cerevisiae deletion strains, locus YLL041C, strain sdh2, active compounds read low 1.01 | S. cerevisiae deletion strains, locus YLR027C, strain aat2, active compounds read low 1.02 | S. cerevisiae deletion strains, locus YLR039C, strain RIC1, active compounds read low 1.06 | S. cerevisiae deletion strains, locus YLR058C, strain SHM2, active compounds read low 1.03 | S. cerevisiae deletion strains, locus YLR102C, strain apc9, active compounds read low 0.999 | S. cerevisiae deletion strains, locus YLR113W, strain HOG1, active compounds read low 1 | S. cerevisiae deletion strains, locus YLR221C, strain rsa3, active compounds read low 1 | S. cerevisiae deletion strains, locus YLR258W, strain gsy2, active compounds read low 1.02 | S. cerevisiae deletion strains, locus YLR262C, strain YPT6 (second series), active compounds read low 1.03 | S. cerevisiae deletion strains, locus YLR262C, strain YPT6, active compounds read low 1.09 | S. cerevisiae deletion strains, locus YLR268W, strain sec22, active compounds read low 1 | S. cerevisiae deletion strains, locus YLR320W, strain mms22, active compounds read low 1.03 | S. cerevisiae deletion strains, locus YLR330W, strain CHS5, active compounds read low 1.02 | S. cerevisiae deletion strains, locus YLR342W, strain FKS1 (second series), active compounds read low 1.01 | S. cerevisiae deletion strains, locus YLR342W, strain FKS1, active compounds read low 1.02 | S. cerevisiae deletion strains, locus YLR357W, strain rsc2, active compounds read low 1.04 | S. cerevisiae deletion strains, locus YLR370C, strain arc18, active compounds read low 1.02 | S. cerevisiae deletion strains, locus YLR371W, strain rom2, active compounds read low 0.995 | S. cerevisiae deletion strains, locus YLR384C, strain iki3, active compounds read low 1.03 | S. cerevisiae deletion strains, locus YLR418C, strain cdc73, active compounds read low 1.02 | S. cerevisiae deletion strains, locus YML016C, strain PPZ1, active compounds read low 1.03 | S. cerevisiae deletion strains, locus YML032C, strain rad52, active compounds read low 0.979 | S. cerevisiae deletion strains, locus YML120C, strain ndi1, active compounds read low 1.01 | S. cerevisiae deletion strains, locus YML124C, strain tub3, active compounds read low 0.987 | S. cerevisiae deletion strains, locus YMR058W, strain fet3, active compounds read low 1.02 | S. cerevisiae deletion strains, locus YMR078C, strain ctf18, active compounds read low 0.983 | S. cerevisiae deletion strains, locus YMR125W, strain sto1, active compounds read low 1 | S. cerevisiae deletion strains, locus YMR129W, active compounds read low 1.02 | S. cerevisiae deletion strains, locus YMR205C, strain PFK2, active compounds read low 1.03 | S. cerevisiae deletion strains, locus YMR223W, strain ubp8, active compounds read low 0.976 | S. cerevisiae deletion strains, locus YMR231W, strain pep5, active compounds read low 1.01 | S. cerevisiae deletion strains, locus YMR263W, strain SAP30, active compounds read low 1.03 | S. cerevisiae deletion strains, locus YMR307W, strain GAS1, active compounds read low 1.04 | S. cerevisiae deletion strains, locus YNL067W, strain RPL9B, active compounds read low 1.04 | S. cerevisiae deletion strains, locus YNL071W, strain lat1, active compounds read low 1.01 | S. cerevisiae deletion strains, locus YNL128W, strain TEP1, active compounds read low 1.02 and 1.01 | S. cerevisiae deletion strains, locus YNL153C, strain GIM3, active compounds read low 1.02 | S. cerevisiae deletion strains, locus YNL175C, strain NOP13, active compounds read low 1.03 | S. cerevisiae deletion strains, locus YNL183C, strain NPR1, active compounds read low 0.894 | S. cerevisiae deletion strains, locus YNL197C, strain WHI3, active compounds read low 1.01 | S. cerevisiae deletion strains, locus YNL209W, strain ssb2, active compounds read low 1.02 | S. cerevisiae deletion strains, locus YNL224C, strain SQS1, active compounds read low 1 | S. cerevisiae deletion strains, locus YNL233W, strain BNI4, active compounds read low 1.03 | S. cerevisiae deletion strains, locus YNL248C, strain rpa49, active compounds read low 1.01 | S. cerevisiae deletion strains, locus YNL250W, strain rad50, active compounds read low 1 | S. cerevisiae deletion strains, locus YNL271C, strain bni1, active compounds read low 0.99 | S. cerevisiae deletion strains, locus YNL298W, strain CLA4, active compounds read low 0.99 | S. cerevisiae deletion strains, locus YNL307C, strain MCK1, active compounds read low 0.987 | S. cerevisiae deletion strains, locus YNL322C, strain KRE1 (second series), active compounds read low 1.02 | S. cerevisiae deletion strains, locus YNL322C, strain KRE1, active compounds read low 1.02 | S. cerevisiae deletion strains, locus YNR049C, strain mso1, active compounds read low 1.01 | S. cerevisiae deletion strains, locus YNR052C, strain pop2, active compounds read low 0.993 | S. cerevisiae deletion strains, locus YOL006C, strain TOP1, active compounds read low 1.08 | S. cerevisiae deletion strains, locus YOL012C, strain htz1 0.929 | S. cerevisiae deletion strains, locus YOL147C, strain pex11, active compounds read low 0.99 | S. cerevisiae deletion strains, locus YOR001W, strain rrp6, active compounds read low 1.03 | S. cerevisiae deletion strains, locus YOR061W, strain CKA2, active compounds read low 1.02 | S. cerevisiae deletion strains, locus YOR069W, strain VPS5, active compounds read low 1.01 | S. cerevisiae deletion strains, locus YOR070C, strain gyp1, active compounds read low 1.02 | S. cerevisiae deletion strains, locus YOR080W, strain dia2, active compounds read low 1.02 | S. cerevisiae deletion strains, locus YOR083W, strain WHI5 (second series), active compounds read low 1.05 | S. cerevisiae deletion strains, locus YOR083W, strain WHI5, active compounds read low 1.02 | S. cerevisiae deletion strains, locus YOR106W, strain vam3, active compounds read low 1.02 | S. cerevisiae deletion strains, locus YOR136W, strain idh2, active compounds read low 0.982 | S. cerevisiae deletion strains, locus YOR144C, strain elg1, active compounds read low 0.999 | S. cerevisiae deletion strains, locus YOR184W, strain ser1, active compounds read low 0.984 | S. cerevisiae deletion strains, locus YOR231W, strain MKK1, active compounds read low 0.988 | S. cerevisiae deletion strains, locus YOR265W, strain rbl2, active compounds read low 1.02 | S. cerevisiae deletion strains, locus YOR270C, strain vph1, active compounds read low 1.05 | S. cerevisiae deletion strains, locus YOR290C, strain snf2, active compounds read low 1.01 | S. cerevisiae deletion strains, locus YOR316C, strain cot1, active compounds read low 0.992 | S. cerevisiae deletion strains, locus YPL051W, strain arl3, active compounds read low 1.01 | S. cerevisiae deletion strains, locus YPL055C, strain LGE1, active compounds read low 1.05 and 0.99 | S. cerevisiae deletion strains, locus YPL078C, strain atp4, active compounds read low 1.03 | S. cerevisiae deletion strains, locus YPL106C, strain sse1, active compounds read low 1.03 | S. cerevisiae deletion strains, locus YPL240C, strain hsp82, active compounds read low 1.01 | S. cerevisiae deletion strains, locus YPL241C, strain CIN2, active compounds read low 0.963 | S. cerevisiae deletion strains, locus YPL256C, strain CLN2, active compounds read low 0.965 | S. cerevisiae deletion strains, locus YPR119W, strain clb2, active compounds read low 0.989 | S. cerevisiae deletion strains, locus YPR141C, strain kar3, active compounds read low 0.98 | S. cerevisiae deletion strains, locus YPR163C, strain tif3, active compounds read low 0.982 | S. cerevisiae deletion strains, locus YPR167C, strain met16, active compounds read low 0.989 | S. cerevisiae deletion strains, strain wtn01, active compounds read low 1 | S. cerevisiae strains, strain wild type, active compounds read low 1.01
